# Source: ChEMBL document CHEMBL3988442, “University of Dundee, Small-Polar-MMV Screening Library” (2021)
# Among all 53,000 compounds or so, about 900 (1.7%) showed an effect of 50% or more. Shown is part of a subset that was picked to be rich in strong results.
# System: Mycobacterium tuberculosis
# Test: Cornell - Phenotypic assay to identify agents that inhibit growth of Mycobacterium tuberculosis
# Format: functional
# Set-up: scale not given: direction of the effect not stated beside the values
# Conditions: 10 mM as filed; unlikely as a test dose
row,SMILES,Percent Effect [%]
1,Cc1cc(F)ccc1N1CCC(N2C[C@@H](C)[C@@](C)(O)C2)CC1,57.75
2,NS(=O)(=O)c1ccc(N2CCN(CCCc3cn[nH]c3)CC2)cc1,-32.06
3,O=S(=O)(c1ccc(F)c(F)c1)N1CCCC(c2nccs2)C1 (stereo unspecified),-0.9721
4,OCCN1CCN(Cc2cc3c(cc2Br)OCCO3)CC1,-50.33
5,CCOc1cncc(N2CCCC2c2nnc3n2CCCCC3)n1 (stereo unspecified),14.34
6,CC(C)n1nc(CN2CCCC2)c2c1CN(CC1CC1)CC2.O=C(O)C(F)(F)F.O=C(O)C(F)(F)F,3.423
7,CCN(CC)c1nc(Nc2cccc(C(C)O)c2)nc2ccccc12 (stereo unspecified),104.6
8,CC(C)CCN1C(=O)C2(NC(=O)c3ccccc3O2)c2ccccc21 (stereo unspecified),40.69
9,OC1=C2C(=Nc3n[nH]c(O)c3C2c2ccco2)CCC1 (stereo unspecified),27.79
10,CCOCCOC(C)C(=O)Nc1nccn1Cc1ccccc1 (stereo unspecified),4.045
11,CNc1nc2c(s1)C(c1ccc(Cl)cc1Cl)CC(=O)N2 (stereo unspecified),15.33
12,COC(=O)[C@@H]1Cc2c[nH]c3cccc(c23)[C@H](CC(C)C)N1,105.3
13,CC(CNC(=O)Nc1ccc(F)cc1-n1cccc1)N1CCOCC1 (stereo unspecified),31.56
14,Cc1cc(C)n(C2CN(c3ncnc4[nH]ccc34)C2)n1,-54.22
15,c1ccc(COC2CCN(c3cncc(-n4cccn4)n3)CC2)cc1,60.34
16,CS(=O)(=O)N1CCN(c2ccnc(N3CCCCC3)n2)CC1,63
17,CCC(C)(C)n1nnnc1C(c1cccs1)N1CCc2ccccc21 (stereo unspecified),26.96
18,CCc1noc(CN(Cc2ccc3c(c2)OCO3)C2CCCC2)n1,1.573
19,O=C(O)C(F)(F)F.O=C([C@H]1CC[C@@H]2[C@@H](CCN2C2CCOCC2)O1)N1CCOCC1,0.461
20,CCOc1nnc(CN(C)C2CCCN(c3cccnn3)C2)s1 (stereo unspecified),26.02
21,CCc1cnc(N2C[C@H]3C[C@H](C(=O)N4CCOCC4)[C@@H](C2)O3)nc1.O=C(O)C(F)(F)F,10.32
22,COC[C@@H]1CCC[C@]12CN(CCc1ccccc1)CCO2.O=C(O)C(F)(F)F,-4.553

row,SMILES,Percent Effect [%]
1,COCC1CCN(C(=O)c2cn(Cc3ccccc3C(F)(F)F)nn2)C1 (stereo unspecified),62.81
2,CCc1ccc(CN(C)c2cc(COC)nc3ccnn23)cc1,59.92
3,Cc1ccc(F)cc1S(=O)(=O)Nc1cnc(N2CCCC2)nc1,13.98
4,Oc1cc(C2CCCCN2Cc2cccs2)nc(-c2ccccn2)n1 (stereo unspecified),21.14
5,CO[C@@H]1CCN(Cc2nccs2)C[C@@H]1Cc1ccccc1.O=C(O)C(F)(F)F,17.77
6,O=C(CCn1ccc(=O)[nH]c1=O)N1CCC(Oc2ncccc2Cl)CC1,20.85
7,CNC(=O)CN1CCN(C(=O)Nc2ccc(Cl)cc2F)CC1,-7.252
8,CC1CCN(Cc2ccccc2CNC(=O)C2CNC(=O)N2)CC1 (stereo unspecified),-0.9762
9,CC(=O)N1CCC[C@@H](NCc2cccc(F)c2)[C@@H]1c1ccc(C)s1.Cl,-22.92
10,CCC(Nc1nc(C(C)C)nc2c1cnn2C)c1ccncc1 (stereo unspecified),25.2
11,CCCc1ccc(OC23CCCN(CC2)C3)c(OC)c1 (stereo unspecified),51.62
12,CCOCC1CN(S(=O)(=O)Cc2ccccc2)Cc2nccn2C1 (stereo unspecified),3.802
13,Cc1ccnn1CCC(=O)N1CCCC[C@]2(C)NC(=O)CCC[C@H]12,0.426
14,CC(=O)N1CCC2(C1)c1ccccc1S(=O)(=O)N2Cc1ccccc1 (stereo unspecified),-2.139
15,CC1CCN(c2ccc(=O)n(CC(=O)NCCc3ccccc3)n2)CC1,45.57
16,CC(Cn1cccn1)NCc1csc(-c2ccccc2)n1 (stereo unspecified),63.3
17,Cc1cc(NC(=O)C(C)C)n(-c2nc(C)c(C)c(=O)[nH]2)n1,105.9
18,O=C(NCCc1ccc(Cl)s1)N1CCS(=O)(=O)CC1,3.625
19,Cc1cc(N2CCC(CO)(CC3CCCCO3)CC2)c2ccccc2n1 (stereo unspecified),0.8134
20,CC(C)C1SCC(=O)Nc2c1cnn2C(C)C (stereo unspecified),18.65
21,CC(=O)NCCCC(=O)N1CCC(Sc2cccc(C)c2)CC1,15.76
22,COC(=O)c1ccc(N2CCC(c3ccccc3)CC2)nn1,26.44

row,SMILES,Percent Effect [%]
1,O=C(CCSc1ccc2c(c1)OCCO2)NCC1CCS(=O)(=O)C1 (stereo unspecified),-7.695
2,Cn1cc(CN2CCC(c3ccncc3)CC2)cn1,9.056
3,Cc1nn2c(NC(=O)CSc3nccn3C)csc2nc1=O,-11.03
4,CO[C@H]1CCN(Cc2nccs2)C[C@@H]1Cc1ccccc1,32.3
5,COc1ccc(-c2nc(CN3CC(n4nc(C)cc4C)C3)no2)cc1,46.41
6,CN(C)S(=O)(=O)N1CCCCCC1c1cc(-c2ccc(F)cc2)no1 (stereo unspecified),73.32
7,CN([C@@H]1CC[C@@H](N2CCCC2)[C@@H]1O)S(=O)(=O)c1ccccc1,24.86
8,Cc1cnn(CC2CCCN2Cc2nc3ccccc3n2C)c1 (stereo unspecified),81.85
9,CCN(Cc1ncc(C(C)(C)C)o1)Cc1ccccc1C,-5.269
10,CCOCc1cccc(NC(=O)C2COCCO2)c1 (stereo unspecified),-0.8336
11,NC(=O)C1=NC2=NS(=O)(=O)c3ccccc3N2N1Cc1ccc(Cl)cc1,106.1
12,N#CC1COCCN1C(=O)c1cccc2cc[nH]c12 (stereo unspecified),15.8
13,O=S(=O)(c1ccc(F)cc1F)N1CCCCC1c1nnc2n1CCCC2 (stereo unspecified),10.12
14,O=C(O)C(F)(F)F.O=C(O)C(F)(F)F.c1cncc(OC[C@@]23CCC[C@@H]2CN(CC2CCOCC2)C3)c1,-8.459
15,Cc1n[nH]c(C2CN(CC(=O)NCCC3=CCCCC3)CCO2)n1 (stereo unspecified),-4.775
16,Cc1cc2c(=O)n(CC(=O)N3CCn4cccc4C3C(C)C)cnc2s1 (stereo unspecified),56.81
17,O=C(O)C(F)(F)F.O=C1[C@H]2CN(CC3CC3)C[C@H]2CN1Cc1cccc(F)c1,9.244
18,CS(=O)(=O)N1CCN(c2ccnc(N3CCCC3)n2)CC1,7.415
19,CCn1cncc1CN1CCc2nc3sccc3c(=O)n2CC1,47.13
20,COCCn1ccc2c(C(=O)O)cccc21,17.17
21,CC(=O)N1C[C@@H]2CN(S(=O)(=O)C3CC3)CCO[C@@H]2C1,-7.882
22,COc1ccc2c(c1)CN(c1cc(N3CCCC3CO)ncn1)CC2 (stereo unspecified),24.46

row,SMILES,Percent Effect [%]
1,Cc1nc(CN2CCC3(CC2)NC(=O)CC3c2ccncc2)cs1.O=C(O)C(F)(F)F.O=C(O)C(F)(F)F (stereo unspecified),21.18
2,Cc1cc(CNc2cc(Cl)ccc2OCCS(C)(=O)=O)no1,-0.6634
3,O=C(O)C(F)(F)F.c1cncc(-c2ccc3c(c2)C2(CC3)CCN(c3nncs3)CC2)c1,85.45
4,CC(C)Cc1cc(NC(=O)c2ccccc2F)n(C)n1,11
5,CCc1n[nH]c(C(=O)NCCn2nccc2C)c1C,-14.26
6,Cl.O=C(CCn1c(C(F)(F)F)cc2cccnc21)N1CCCC1,-14.31
7,CCN(Cc1ccco1)C(=O)c1cc(OC)c2c(c1)OCCO2,11.52
8,CN(C)C(=O)c1cn2cc(-c3ccccc3Cl)n(CC3CC3)c(=O)c2n1,8.491
9,O=C(c1cc(C2CC2)on1)N1C[C@H]2CC[C@](O)(c3ccccc3F)[C@H]2C1,7.092
10,CC(C)(C#N)C(=O)Nc1nccn1Cc1ccc(Br)cc1,15.16
11,Br.O=C(CN(C1=NCCCC1)c1ccccc1)c1ccc(OC(F)F)cc1,62.24
12,CCN1Cc2cc3c(cc2NCCC1=O)OCO3,-32.17
13,c1ccn(Cc2nnc3n2CCCN(c2cnccn2)C3)c1,-17.01
14,O=C(c1ccc(O)c(Cl)c1)N1CCN(c2nccs2)CC1,19.4
15,COc1cc(C2C3=C(COC3=O)Nc3[nH]nc(C)c32)cc(Br)c1O (stereo unspecified),101.5
16,CC(C)c1nn(C)c(N(C)C)c1CNCC(O)c1ccccc1F (stereo unspecified),40.49
17,CCc1ccc(C(=O)NCC2CCCN2CC)o1 (stereo unspecified),3.045
18,O=C1COc2cc(C(=O)NS(=O)(=O)c3ccc(F)c(F)c3)ccc2N1,-19.76
19,Cc1ccc(OCC(=O)NS(=O)(=O)Cc2ccccc2)cc1,7.336
20,O=S(=O)(NC1CCCCC12OCCO2)c1cc(Cl)cc(Cl)c1 (stereo unspecified),16.3
21,Cc1nc(N2CCCC2)nc2c1CCN(Cc1ccoc1)CC2.O=C(O)C(F)(F)F,56.27
22,CCN(Cc1ccc(C(C)C)cc1)C(=O)c1csc(CN(C)C)n1,-18.18

row,SMILES,Percent Effect [%]
1,CCn1cnnc1CNC(=O)N1CCC(O)CC1,-20.2
2,Cc1nc(-c2cccc(N3CCC(N4CCCC(C#N)C4)CC3)c2)cs1 (stereo unspecified),11.96
3,Cc1cc(CN(C)C(=O)C2CC(=O)N(Cc3cccnc3)C2)on1 (stereo unspecified),14.11
4,O=C(c1cnc(O)cn1)N1C[C@@H]2CC[C@H](C1)N(Cc1ccccc1)C2,9.482
5,Cc1cc(NC(=O)NCc2ccncc2)ccc1OC(C)C,88.24
6,O=C1CC(N2CCN(c3ccc(F)cc3)CC2)C(=O)N1Cc1cccs1 (stereo unspecified),42.8
7,Cc1cn([C@@H]2CC3(CCNCC3)OC[C@@]2(C)O)c(=O)[nH]c1=O,56.73
8,CC(=O)N1CC(C(=O)NCCc2ncc(C)s2)C1,6.986
9,COc1ccc(CNC(=O)NC(C)(C(=O)O)c2ccco2)cc1F (stereo unspecified),-25.47
10,CC(Cn1cncc1-c1cnn(C2CCCCC2)c1)N1CCCCC1.Cl (stereo unspecified),-3.197
11,CS(=O)(=O)N1CC(c2n[nH]c3ncccc23)C1,-14.19
12,CCS(=O)(=O)N1CCc2c(cccc2NC(=O)NCCOC)C1,16.78
13,Cc1cc(N(C)C)nc(C2(C)CCCN2C(=O)c2cncnc2C)n1 (stereo unspecified),-9.352
14,CCN(Cc1cccc(C)c1)Cn1nc(C)c2c(C)onc2c1=O,-12.96
15,NCCc1nc(N(Cc2nccs2)C2CC2)c2ccccc2n1,-24.34
16,O=C(C1CCCC1)N1CCCC1c1nnc2n1CCCCC2 (stereo unspecified),-1.073
17,Cl.Clc1cccc(N[C@H]2CCCN[C@H]2Cc2ccccc2)c1,107
18,CNc1[nH]nc(N)c1NC(=O)c1ccccc1,107.3
